# Screening results from PubChem BioAssay.
# GPT2 inh: GPT2 alanine aminotransferase inhibition; Q8TD30; Recombinant GPT2, coupled pyruvate oxidase/HRP Amplex Red fluorescence; Potency, µM (doses to about 57.7 µM), actives largely listed as inhibitors; actives 0.25% (n = 100,000); AID 1671188; note: nearly all actives have a fitted effect of over 60% in size
#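 Recombinant GPT2 (10ng/uL) with 250uM a-KG and 2mM L-alanine, 30 min at room temperature, in HEPES pH 7.5 buffer. Pyruvate detected by pyruvate oxidase/HRP/Amplex Red fluorescence after 30 min in the dark; AOA (50uM) as positive control.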
# NIH3T3 tox: kills NIH 3T3 cells | AID 1345082 | NIH 3T3 viability, CellTiter-Glo ATP luminescence, 48-72 h | Potency, µM (highest dose often 96.7 µM), actives largely listed as inhibitors | actives 4.3% (n = 94,000); note: nearly all actives have a fitted effect of over 55% in size
#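 Luminescent ATP readout (CellTiter-Glo, 10 min RT) after 48 or 72 hr compound exposure of NIH 3T3 cells seeded at 400 cells/well in 1536-well format; quantitative HTS.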
# Luciferase inh: Photinus pyralis luciferase inhibition; P08659; purified P. pyralis luciferase, luminescence, biochemical; Potency, µM (highest dose often 115 µM), hits mostly inhibitors; actives 2.5% (n = 76,000); AID 1347043; note: nearly all actives have a fitted effect of over 65% in size
#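 Inhibitors were tested against purified firefly luciferase in a biochemical, low-substrate format (both substrates at 10uM) and luminescence measured with a CCD imager.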
# HEK293 tox: kills HEK 293 cells; HEK 293 viability, ATP luminescence (CellTiter-Glo), 48-72 h; Potency, µM (titrated, usually from 115 µM), usual class: inhibitors; actives 6.6% (n = 94,000); AID 1345083; note: nearly all actives have a fitted effect of over 60% in size
#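 250 HEK 293 cells/well; compound by pintool; incubated 48 or 72 hr at 37 degree Celsius; CellTiter-Glo added, 10 min RT, luminescence imaged.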
# hNpr1 antagonist: blocks ANP-stimulated signaling of human Npr1 receptor | P16066 | HEK293 hNpr1 GloSensor cGMP, ANP-stimulated luminescence | Potency, µM (titrated, usually from 46.3 µM), most hits filed as inhibitors | actives 1.6% (n = 76,000) | AID 1347048; calls by dose curve; note: nearly all actives have a fitted effect of over 60% in size
# Target sequence (P16066 whole entry, looked up): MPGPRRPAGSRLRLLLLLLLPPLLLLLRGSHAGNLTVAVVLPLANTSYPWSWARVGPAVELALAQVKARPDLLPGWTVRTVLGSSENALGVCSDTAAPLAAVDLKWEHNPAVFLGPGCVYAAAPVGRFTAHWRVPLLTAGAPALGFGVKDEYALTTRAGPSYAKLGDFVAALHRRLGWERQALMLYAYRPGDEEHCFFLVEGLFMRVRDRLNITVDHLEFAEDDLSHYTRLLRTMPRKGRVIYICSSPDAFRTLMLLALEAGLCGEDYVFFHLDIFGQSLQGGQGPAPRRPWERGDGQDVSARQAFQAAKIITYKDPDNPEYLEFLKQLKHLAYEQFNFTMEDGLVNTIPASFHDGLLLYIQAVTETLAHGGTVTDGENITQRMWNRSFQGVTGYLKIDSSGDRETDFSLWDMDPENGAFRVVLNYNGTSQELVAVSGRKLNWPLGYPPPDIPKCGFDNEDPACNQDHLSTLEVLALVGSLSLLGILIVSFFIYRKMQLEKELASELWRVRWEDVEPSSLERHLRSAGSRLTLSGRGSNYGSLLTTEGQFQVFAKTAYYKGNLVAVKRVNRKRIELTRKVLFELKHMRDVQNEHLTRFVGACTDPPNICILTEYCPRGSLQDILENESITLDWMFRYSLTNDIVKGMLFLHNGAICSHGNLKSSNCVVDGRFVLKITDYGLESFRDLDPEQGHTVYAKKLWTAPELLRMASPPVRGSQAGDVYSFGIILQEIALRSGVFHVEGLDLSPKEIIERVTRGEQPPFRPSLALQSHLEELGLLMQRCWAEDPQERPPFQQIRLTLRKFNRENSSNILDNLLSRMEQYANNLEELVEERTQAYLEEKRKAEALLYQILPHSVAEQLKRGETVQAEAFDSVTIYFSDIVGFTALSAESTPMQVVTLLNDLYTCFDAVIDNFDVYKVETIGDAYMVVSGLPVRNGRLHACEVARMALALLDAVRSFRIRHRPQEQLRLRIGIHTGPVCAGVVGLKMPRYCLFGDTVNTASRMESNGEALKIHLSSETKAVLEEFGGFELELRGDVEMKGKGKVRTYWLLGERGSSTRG
#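 HEK293 cells stably expressing human Npr1 and cGMP GloSensor pGS-40F, loaded 2 h with 2% GloSensor reagent, given compound 30 min at room temperature. Luminescence read before and 20 min after 0.1 nM hNppA.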
# Numbers stand for hits; - = inactive; ? = inconclusive; . = no result given; [ ] = dose if it differs, or a comment. Only some compounds are listed: those with a hit (about 10% of all), similar ones and a draw of the others. Unless noted, calls come from the whole dose curve; as a rule, active = well fitted curve in the direction sought with a large enough effect; inconclusive = small, poorly fitted or top-dose-only effect, or another doubt; inactive = no such curve, though single readings can be large; an effect the other way counts as inactive or inconclusive.
SMILES,GPT2 inh,NIH3T3 tox,Luciferase inh,HEK293 tox,hNpr1 antagonist
COc1ccc(-c2ccc3ncc(Nc4ccc5c(c4)OCCO5)n3n2)cc1OC,-,?,20µM,44.7µM,-
CN(Cc1cnc2ccccn12)C(=O)c1cc(COc2ccc(F)cc2F)on1,-,?,-,?,?
Cc1ccc(NC(=O)NCC2CCOCC2)cc1F,-,-,-,-,-
Cc1ccc2c(n1)N(C)[C@H](CO)CCN(Cc1ccc(F)cc1)C2,-,-,-,-,-
O=C(NCCOc1ccccc1)c1cnc2n1CCN(Cc1cccs1)CC2,-,?,-,?,-
C=CCN(C)C(=O)C[C@@H]1c2nc(NC(=O)CCCCC)sc2C[C@@H]2[C@](C)(CO)[C@H](O)CC[C@]21C,-,-,-,-,-
CC(=O)N1CC2(CCCN(Cc3ccc(Cl)cc3)C2)Cc2ccccc21 (configuration not stated),-,-,.,?,.
COc1ccc(C(=O)NC2CCCN(c3cc(-c4ccccc4)[nH]n3)C2)cc1OC (configuration not stated),-,-,28µM,?,-
CC(C)(C)CC(=O)N1CCN(c2nc(-c3ccccc3)nc3c2CCC3)CC1,-,-,-,-,-
Cc1ccccc1C(=O)NC1CCN(Cc2ccc(-c3ccsc3)cc2)C1 (configuration not stated),-,?,.,79µM,.
CN(C)c1ncc2c(n1)C(C)(C(=O)NCc1cccc(Cl)c1)CCC2 (configuration not stated),-,?,-,100µM,-
CC(C)c1nc2c(c(-c3ccc(O)cc3)n1)CN(Cc1cccc(C(F)(F)F)c1)CC2,-,22.4µM,-,31.6µM,-
CC(C)CN1C(=O)COC[C@@H]1[C@H](O)c1ccc(NC(=O)c2ccc3c(c2)OCO3)cc1,-,-,63µM,-,-
CCOC(=O)N1CCC(=O)N(CCOC)C[C@H]2CN(C)c3ccccc3[C@@H]21,-,?,.,?,.
CCN1c2cc(C(=O)Nc3cccc(C(=O)OC)c3)ccc2C(=O)N2CCCCCC21 (configuration not stated),-,17.8µM,-,?,-
CCC1Oc2ccc(NC(=O)Nc3cccc(OC)c3)cc2CN(Cc2ccc3c(c2)OCO3)C1=O (configuration not stated),-,?,-,32µM,-
CS(=O)(=O)NCCC(=O)N1CC[C@@H]2[C@@H](CCC(=O)N2CCN)C1,-,-,-,-,-
CCOC(=O)C1(Cc2ccccc2Cl)CCN(C(=O)c2ccsc2)CC1,-,-,25µM,79µM,-
O=C(O)CCn1ncc2cc(OCc3ccc(-c4cncnc4)cc3)ccc21,?,45µM,50µM,-,-
Cc1nc2cnccn2c1C(=O)NCc1ccc(Cl)cc1,.,-,.,?,.
CN1C[C@@H](NC(=O)c2ccc3c(c2)OCO3)C[C@H]1c1nc(-c2ccc3ccccc3c2)no1,-,?,-,79.4µM,-
COCc1ccc2c(c1)c(OC(C)(C)C(=O)NCCN1CCOCC1)nn2Cc1cccnc1,-,?,-,-,-
Cc1noc(C)c1-c1cc2cc(C(C)C)oc2c(NCCN2CCOCC2)n1,-,?,-,?,-
Cc1c(-c2ccc(F)cc2)[nH]c2ccc(CNCc3cnn(C)c3)cc12,-,40µM,?,40µM,-
Cc1cc(C)n(CC(=O)N2CCCC(C)(Cc3ccc4c(c3)OCO4)C2)c(=O)n1 (configuration not stated),-,-,-,-,-
SMILES,GPT2 inh,NIH3T3 tox,Luciferase inh,HEK293 tox,hNpr1 antagonist
O=C(Nc1ccc(-c2nnc3n2CCCC3)cc1)c1cc(-c2ccccc2)n[nH]1,-,-,-,-,-
COCCn1c2c([n+](Cc3cnccn3)c1C)C(=O)c1ccccc1C2=O,0.153µM,.,.,.,.
CN(C)c1ncc2c(n1)C(C)(C(=O)NCc1cccc(F)c1)CCC2 (configuration not stated),-,?,-,?,-
Cc1ccc(C2Cn3nnc(C(=O)N4CCN(C(=O)c5cccc(N(C)C)c5)CC4)c3CO2)cc1 (configuration not stated),-,-,?,18µM,?
Cc1cccc(NC(=O)c2ccc3c(c2)N(C)C2CCCCN2C3=O)c1 (configuration not stated),-,?,28µM,?,-
CCOc1ccc(NC(=O)Cn2cccc2-c2nc(-c3ccc(F)cc3)no2)cc1,-,-,-,-,-
O=C(Cn1nc2c(cc1=O)CCCCC2)N1CCN(Cc2ccccc2Cl)CC1,-,-,-,?,-
CN1CC(=O)N(C2CCC2)Cc2c1ncnc2N1CCC(Cc2ccccc2)CC1,-,45µM,-,?,-
COc1cccc(N2C(=O)NC(=NC3CCCC3)C23CCCN(Cc2ccc(F)cc2)C3)c1 (configuration not stated),-,?,.,?,.
COCCNC(=O)c1nc2sccn2c1-c1ccc(C(F)(F)F)cc1,-,?,.,-,.
O[C@H]1[C@H](NCC2CCCCC2)[C@H]2CO[C@H](O2)[C@@H]1N1CCC(Cc2ccccc2)CC1,-,32µM,-,40µM,-
CC(C)C[C@@H]1N[C@H](C(=O)NCCN(C)C)Cc2cn(CC3CC3)c3cccc1c23,-,31.6µM,-,31.6µM,-
O=c1n(-c2ccc(Cl)cc2)nc2n1CCN(Cc1ccc(F)cc1)C2,-,28.2µM,.,39.8µM,.
N=c1nc(N2CCCCC2)cc(N)n1O,-,.,.,.,.
O=C(CN1C(=O)NC2(CCS(=O)(=O)CC2)C1=O)Nc1ccc2c(c1)OCCO2,-,-,35µM,-,-
C[C@@H](NCc1cc2ccccc2[nH]1)c1cccc2ccccc12,-,.,.,.,.
COc1ccc(-c2cc3c(=O)n(CCNC(=O)c4cc(F)cc(F)c4)ccn3n2)cc1,-,?,2µM,?,-
C[S+](=O)([O-])N1CC2(CCN(Cc3c[nH]c4ccccc34)CC2)Cc2ccccc21,-,25µM,.,45µM,.
O=S(=O)(Nc1cccn2nc(C3CC3)nc12)c1cccnc1,?,-,-,-,-
Cc1nn(C(=O)CCCC(=O)N2CCC(Cc3nc(C4CCOCC4)no3)CC2)c2ccccc12,-,?,-,?,?
COc1cc(CNC(=O)c2cccc3c2CCN3C(=O)C2CC2)cc(OC)c1,-,-,-,45µM,-
CN1C[C@@H](NC(=O)CC(C)(C)CC(=O)O)C[C@H]1c1nc(-c2ccc3c(c2)OCO3)no1,-,-,50.1µM,-,-
COc1ccc2nc(C[C@@H]3C[C@@H](C(C)C)[C@H](CNC(=O)C4CCCCC4)C=C3C)[nH]c2c1,-,56µM,-,50µM,-
CC(=O)Nc1cccc(-c2ccc3ncn(-c4ccc(F)cc4F)c(=O)c3n2)c1,-,?,-,89µM,-
COc1ccc(CCC(=O)NCCc2ncc(C)n2C2CCC2)cc1,-,-,-,-,-
COC(=O)C1=C(C)N=C2SC=C(CC(=O)NCc3ccc(F)cc3)N2C1c1cccc(OC)c1 (configuration not stated),-,?,-,40µM,-
